This assay has as its target Genome polyprotein (dengue virus type 2) (UniProt P29990).
The mark [1] stands for this setting: Thailand/16681/1984, Concentration 25.0 uM, Number of replicates 1.0.

The term inhibition denotes the drop in the measured response relative to a control, in per cent.

Each structure is given as a SMILES string. Hit rate of the full screen: of about 2,000 compounds, about 110 (5.5%) showed an effect of 50% or more. For the sample, strong results were picked, then their nearest neighbours and some compounds at random.

As to `COCCCN(Cc1ccccc1)C(=O)C1CCN(c2ccc(C=O)cc2)CC1`, the inhibition under setting [1] amounted to 16.7%.

Take `O=Cc1ccc(N2CCC(C(=O)Nc3cccc(OC(F)(F)F)c3)CC2)cc1`: under setting [1], the inhibition came to 12.8%.

With `O=Cc1ccc(N2CCC(C(=O)N3CCN(c4ncc(C(F)(F)F)cc4Cl)CC3)CC2)cc1`, the inhibition under setting [1] is -1.15%.

For the compound `CSCC(=O)Nc1ccc(Cl)c2cccnc12`, the inhibition was -8.76% (Thailand/16681/1984, Concentration 49.95 uM, Number of replicates 2.0, Standard deviation 4.284996583998793 %) and -8.17% (Thailand/16681/1984, Concentration 99.9 uM, Number of replicates 2.0, Standard deviation 5.022059659232943 %).

Turning to `Cc1c(C(=O)NCc2ccc(Cl)cc2OCCO)ccc(O)c1NC(=O)c1ccncc1F`, the inhibition by setting is: (Thailand/16681/1984, Concentration 49.5 uM, Number of replicates 2.0, Standard deviation 1.9465984757153059 %) -3.14%; (Thailand/16681/1984, Concentration 99.01 uM, Number of replicates 2.0, Standard deviation 1.7394020396248402 %) -2.65%; (Thailand/16681/1984, Concentration 198.0 uM, Number of replicates 2.0, Standard deviation 1.2400320592735166 %) 0.351%.

Turning to `Cc1ccc2cccc(NC(=O)C3CCN(c4ccc(C=O)cc4)CC3)c2n1`, the inhibition under setting [1] turned out to be 50.9%.

For `O=Cc1ccc(N2CCC(C(=O)Nc3ncc(F)cc3Br)CC2)cc1`, under setting [1], the inhibition turned out to be 10.9%.

Turning to `O=Cc1ccc(N2CCC(C(=O)Nc3ccc(Br)cc3O)CC2)cc1`, the inhibition under setting [1] came out at 31.4%.

In the case of `Cc1nc(NC(=O)C2CCN(c3ccc(C=O)cc3)CC2)ccc1Br`, the inhibition under setting [1] is 12.1%.

Turning to `O=Cc1ccc(N2CCC(C(=O)Nc3cccc(C(F)(F)F)n3)CC2)cc1`, the inhibition under setting [1] worked out at 13.5%.

Turning to `O=Cc1ccc(N2CCC(C(=O)Nc3cccc4ccc(O)cc34)CC2)cc1`, the inhibition under setting [1] stood at 35.2%.

`O=Cc1ccc(N2CCC(C(=O)Nc3ncc(Br)cc3O)CC2)cc1`: the inhibition under setting [1] is 52.8%.

In the case of `O=Cc1ccc(N2CCC(C(=O)Nc3cccc(Br)n3)CC2)cc1`, under setting [1], the inhibition came to 92.6%.

Consider `Cc1c(Br)cccc1NC(=O)C1CCN(c2ccc(C=O)cc2)CC1`, for which the inhibition under setting [1] amounted to 13%.

Take `COC(=O)c1cccc(C(=O)Nc2ccncc2C)c1`: the inhibition runs as follows: (Thailand/16681/1984, Concentration 49.5 uM, Number of replicates 2.0, Standard deviation 0.22567664905073445 %) -4.08%; (Thailand/16681/1984, Concentration 99.01 uM, Number of replicates 2.0, Standard deviation 0.2045809712592737 %) -3.74%; (Thailand/16681/1984, Concentration 198.0 uM, Number of replicates 2.0, Standard deviation 1.3054913833669988 %) -2.98%.

For the compound `C[C@@H](c1ccccc1)N(CC1CC1)C(=O)C1CCN(c2ccc(C=O)cc2)CC1`, the inhibition under setting [1] came to 13.8%.

As for `O=C(c1csc([C@H]2CCCNC2)n1)N1CC[C@H](c2cccnc2)C1`, the inhibition is -0.499% (Thailand/16681/1984, Concentration 49.5 uM, Number of replicates 2.0, Standard deviation 1.7251582592894925 %); 1.01% (Thailand/16681/1984, Concentration 99.01 uM, Number of replicates 2.0, Standard deviation 2.248532513594862 %); 2.41% (Thailand/16681/1984, Concentration 198.0 uM, Number of replicates 2.0, Standard deviation 1.6393165928155962 %).

Consider `NS(=O)(=O)c1cccc(CN2CC[C@H](c3c[nH]c4ccccc34)C2)c1`, for which the inhibition by setting is: (Thailand/16681/1984, Concentration 49.5 uM, Number of replicates 2.0, Standard deviation 1.1633260593891446 %) -1.78%; (Thailand/16681/1984, Concentration 99.01 uM, Number of replicates 2.0, Standard deviation 1.588607527736017 %) 0.04%; (Thailand/16681/1984, Concentration 198.0 uM, Number of replicates 2.0, Standard deviation 1.7864683947344713 %) 2.15%.

For the compound `Cc1cc(CO)c2cccc(CC(=O)Nc3cccc(C(N)=O)c3)c2n1`, the inhibition runs as follows: (Thailand/16681/1984, Concentration 49.95 uM, Number of replicates 2.0, Standard deviation 0.3351031861891448 %) 71.5%; (Thailand/16681/1984, Concentration 99.9 uM, Number of replicates 2.0, Standard deviation 0.3101738310571331 %) 94.2%.

Consider `Cc1cc(CO)c2cccc(Cc3cccc(C(=O)Nc4cccc(C(N)=O)c4)c3)c2n1`, for which the inhibition runs as follows: (Thailand/16681/1984, Concentration 49.95 uM, Number of replicates 2.0, Standard deviation 0.8487279472032775 %) 0.063%; (Thailand/16681/1984, Concentration 99.9 uM, Number of replicates 2.0, Standard deviation 0.25943340872226184 %) 4.4%.

On to `Cc1cc(CO)c2cccc(Cc3ccccc3C(=O)Nc3cccc(C(N)=O)c3)c2n1`, for which the inhibition by setting is: (Thailand/16681/1984, Concentration 49.95 uM, Number of replicates 2.0, Standard deviation 0.1803817681308647 %) 4.23%; (Thailand/16681/1984, Concentration 99.9 uM, Number of replicates 2.0, Standard deviation 0.18828716821235608 %) 9.06%.

For `Cc1cc(CO)c2cccc(CC(=O)Nc3nonc3C(N)=O)c2n1`, the inhibition by setting is: (Thailand/16681/1984, Concentration 49.95 uM, Number of replicates 2.0, Standard deviation 0.10454576349345478 %) 97.1%; (Thailand/16681/1984, Concentration 99.9 uM, Number of replicates 2.0, Standard deviation 0.006921524049853062 %) 99%.

Regarding `Cc1cc(CO)c2cccc(Nc3nonc3C(N)=O)c2n1`, the inhibition by setting is: (Thailand/16681/1984, Concentration 49.95 uM, Number of replicates 2.0, Standard deviation 1.5271718368293243 %) 11%; (Thailand/16681/1984, Concentration 99.9 uM, Number of replicates 2.0, Standard deviation 3.697399383401008 %) 23.8%.

Consider `Cc1cc(CO)c2cccc(Cc3ccccc3C(=O)Nc3nonc3C(N)=O)c2n1`, for which the inhibition by setting is: (Thailand/16681/1984, Concentration 49.95 uM, Number of replicates 2.0, Standard deviation 0.20481615067396447 %) 9.42%; (Thailand/16681/1984, Concentration 99.9 uM, Number of replicates 2.0, Standard deviation 0.252245853764608 %) 28.4%.

For the compound `Cc1cc(CO)c2cccc(Cc3cccc(C(=O)Nc4nonc4C(N)=O)c3)c2n1`, the inhibition reads like this: (Thailand/16681/1984, Concentration 49.95 uM, Number of replicates 2.0, Standard deviation 1.9942580477177279 %) 23.4%; (Thailand/16681/1984, Concentration 99.9 uM, Number of replicates 2.0, Standard deviation 1.5142007227316114 %) 73%.

For the origin of these results see ChEMBL document CHEMBL5606460, “ASAP - DENV-2 NS2B-NS3 protease fluorescence single point” (2024).
